Measurements published in ChEMBL document CHEMBL3988442, “University of Dundee, Small-Polar-MMV Screening Library” (2021).
For part of these data: Results with a measured potency or affinity are listed apart.

Legend:
Set-up in all cases: scale not given: direction of the effect not stated beside the values
[1] = molecular target: Protein translocase subunit SecA (Escherichia coli (strain K12)) (UniProt P10408); test: Assay to Identify E. coli SecA ATPase Inhibitors; type: functional; conditions: 30 µM
Protein translocase subunit SecA (Escherichia coli (strain K12)), sequence (P10408 whole entry): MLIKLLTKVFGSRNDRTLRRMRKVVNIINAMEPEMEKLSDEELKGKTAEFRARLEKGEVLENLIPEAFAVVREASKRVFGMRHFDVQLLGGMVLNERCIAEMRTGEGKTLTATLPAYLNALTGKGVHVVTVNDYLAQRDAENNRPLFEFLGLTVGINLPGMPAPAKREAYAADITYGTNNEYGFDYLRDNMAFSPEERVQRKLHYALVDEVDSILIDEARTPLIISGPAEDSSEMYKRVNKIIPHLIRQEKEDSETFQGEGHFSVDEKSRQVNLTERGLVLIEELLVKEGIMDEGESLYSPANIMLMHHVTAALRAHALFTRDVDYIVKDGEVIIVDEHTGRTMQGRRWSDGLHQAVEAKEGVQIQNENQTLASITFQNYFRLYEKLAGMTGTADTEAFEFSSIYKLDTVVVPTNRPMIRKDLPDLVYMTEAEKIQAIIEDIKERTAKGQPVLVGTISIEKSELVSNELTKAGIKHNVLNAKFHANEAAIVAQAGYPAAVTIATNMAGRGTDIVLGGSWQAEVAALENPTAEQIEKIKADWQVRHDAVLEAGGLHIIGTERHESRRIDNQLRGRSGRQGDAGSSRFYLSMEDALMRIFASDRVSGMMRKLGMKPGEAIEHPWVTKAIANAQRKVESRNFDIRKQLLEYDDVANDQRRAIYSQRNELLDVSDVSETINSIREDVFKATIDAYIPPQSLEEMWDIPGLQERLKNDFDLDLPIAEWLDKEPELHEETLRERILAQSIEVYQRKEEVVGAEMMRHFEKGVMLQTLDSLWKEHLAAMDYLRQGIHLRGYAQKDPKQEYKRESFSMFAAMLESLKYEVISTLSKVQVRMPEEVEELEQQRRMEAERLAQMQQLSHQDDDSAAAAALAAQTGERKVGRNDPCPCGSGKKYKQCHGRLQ

[2] = molecular target: T1, Ubiquitin-activating enzyme e1, putative (Leishmania donovani (strain BPK282A1)) (UniProt E9BSI1); test: Leishmania donovani Ubiquitin Activating Enzyme (LdE1); type: functional; conditions: 30 µM
T1 sequence (whole entry): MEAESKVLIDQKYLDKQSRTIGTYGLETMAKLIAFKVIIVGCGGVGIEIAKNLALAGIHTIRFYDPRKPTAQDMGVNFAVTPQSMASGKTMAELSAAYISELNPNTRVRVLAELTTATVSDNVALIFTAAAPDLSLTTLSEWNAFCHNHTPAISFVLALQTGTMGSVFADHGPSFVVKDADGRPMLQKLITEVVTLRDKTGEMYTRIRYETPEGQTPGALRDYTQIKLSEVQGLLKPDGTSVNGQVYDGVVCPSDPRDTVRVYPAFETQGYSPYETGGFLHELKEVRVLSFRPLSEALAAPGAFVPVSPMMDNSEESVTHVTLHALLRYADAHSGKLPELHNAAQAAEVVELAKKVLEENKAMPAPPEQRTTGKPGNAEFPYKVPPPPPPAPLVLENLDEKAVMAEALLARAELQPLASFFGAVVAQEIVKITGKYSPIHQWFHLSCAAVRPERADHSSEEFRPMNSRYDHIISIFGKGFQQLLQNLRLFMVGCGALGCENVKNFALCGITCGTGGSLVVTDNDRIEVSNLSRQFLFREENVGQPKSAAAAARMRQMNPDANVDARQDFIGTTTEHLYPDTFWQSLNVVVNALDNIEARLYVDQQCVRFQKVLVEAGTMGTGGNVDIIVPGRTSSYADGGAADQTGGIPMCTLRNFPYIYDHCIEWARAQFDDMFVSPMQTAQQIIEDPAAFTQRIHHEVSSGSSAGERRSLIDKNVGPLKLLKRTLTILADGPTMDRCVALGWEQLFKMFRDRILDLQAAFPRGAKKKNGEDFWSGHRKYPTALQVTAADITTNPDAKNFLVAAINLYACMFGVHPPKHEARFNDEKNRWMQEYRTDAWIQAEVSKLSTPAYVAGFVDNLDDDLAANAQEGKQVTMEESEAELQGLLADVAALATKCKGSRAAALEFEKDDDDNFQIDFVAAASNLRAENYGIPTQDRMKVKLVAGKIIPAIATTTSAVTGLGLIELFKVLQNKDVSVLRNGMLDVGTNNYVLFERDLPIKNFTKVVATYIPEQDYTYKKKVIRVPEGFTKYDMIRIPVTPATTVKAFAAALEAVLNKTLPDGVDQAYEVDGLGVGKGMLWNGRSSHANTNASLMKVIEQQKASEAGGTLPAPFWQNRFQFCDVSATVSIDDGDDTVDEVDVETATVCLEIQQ

[3] = molecular target: AMP-activated protein kinase, AMPK (Homo sapiens) (UniProt P54646+O43741+P54619+Q9UGJ0+Q9Y478+Q13131+Q9UGI9); test: AMP-dependent Kinase enzyme assay. An in vitro enzyme assay that detects ADP turnover that is directly proportional to AMPK activity. This uses naive AMPK that is activated during the assay with MK-8722; type: functional; conditions: 30 µM
[4] = molecular target: Sialic acid-binding Ig-like lectin 9 (Homo sapiens) (UniProt Q9Y336); test: Hs-Siglec9 ALPHAscreen SOP 20170721; conditions: 10 µM
Sialic acid-binding Ig-like lectin 9 (Homo sapiens), sequence (Q9Y336 whole entry): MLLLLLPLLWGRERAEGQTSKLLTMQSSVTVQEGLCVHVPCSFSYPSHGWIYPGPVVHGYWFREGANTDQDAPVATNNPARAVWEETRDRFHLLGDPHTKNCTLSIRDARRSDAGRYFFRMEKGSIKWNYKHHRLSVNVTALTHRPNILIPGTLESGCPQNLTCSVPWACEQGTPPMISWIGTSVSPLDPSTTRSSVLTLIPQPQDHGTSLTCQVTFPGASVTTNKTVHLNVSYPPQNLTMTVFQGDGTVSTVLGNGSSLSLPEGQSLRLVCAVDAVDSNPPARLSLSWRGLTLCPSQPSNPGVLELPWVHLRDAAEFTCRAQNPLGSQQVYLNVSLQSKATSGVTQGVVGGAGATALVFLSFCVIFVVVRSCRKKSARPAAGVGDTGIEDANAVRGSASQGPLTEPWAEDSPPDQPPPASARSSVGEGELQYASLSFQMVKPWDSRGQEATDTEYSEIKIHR

Trypanosoma cruzi = test: Trypanosoma cruzi phosphomannomutase and mannose-1-phosphate guanylyltransferase assay; type: functional; conditions: 10 µM
[5] = molecular target: T2, Arginase-2, mitochondrial (Homo sapiens) (UniProt P78540); test: in vitro enzyme assay to detect the production of urea directly proportional to the activity of Arginase II; type: functional; conditions: 33.3 µM; further: in the data most compounds retested in dose-response had high values
T2 sequence (whole entry): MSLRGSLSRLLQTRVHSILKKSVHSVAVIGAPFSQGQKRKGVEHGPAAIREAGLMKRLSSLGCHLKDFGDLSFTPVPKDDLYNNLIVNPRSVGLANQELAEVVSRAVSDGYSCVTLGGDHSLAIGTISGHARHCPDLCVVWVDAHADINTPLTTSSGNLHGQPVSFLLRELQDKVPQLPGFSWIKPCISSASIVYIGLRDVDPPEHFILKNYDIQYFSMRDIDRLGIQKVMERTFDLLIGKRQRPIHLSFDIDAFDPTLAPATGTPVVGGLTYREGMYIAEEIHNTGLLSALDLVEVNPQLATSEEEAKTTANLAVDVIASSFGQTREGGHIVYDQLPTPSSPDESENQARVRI

[6] = molecular target: T3, Proteasome subunit beta (Trypanosoma cruzi) (UniProt O96673); test: Trypanosoma cruzi proteasome chymotrypsin-like activity (TcProtChymo) assay.; further: in the data most compounds retested in dose-response had high values; type: functional; conditions: 9.37 µM
T3 sequence (whole entry): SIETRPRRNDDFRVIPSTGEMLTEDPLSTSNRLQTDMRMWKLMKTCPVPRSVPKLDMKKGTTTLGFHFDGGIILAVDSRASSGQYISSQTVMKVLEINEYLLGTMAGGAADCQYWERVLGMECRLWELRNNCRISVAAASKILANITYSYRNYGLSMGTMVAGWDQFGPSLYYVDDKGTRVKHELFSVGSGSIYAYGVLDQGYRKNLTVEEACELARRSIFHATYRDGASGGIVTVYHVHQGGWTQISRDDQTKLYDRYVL

Homo sapiens = organism: Homo sapiens; test: To identify inhibition of the IFN signalling (Jak-Stat) pathway via expression of an eGFP reporter gene under the control of an IFN-stimulated response element (ISRE) containing MxA promoter.; type: functional; conditions: 30 µM
[7] = molecular target: T4, Tyrosyl-tRNA synthetase, putative (Trypanosoma cruzi (strain CL Brener)) (UniProt Q4DSP6); test: Trypanosoma cruzi tyrosyl tRNA synthetase (TcYRS) _High Tyrosine SOP; type: functional; conditions: 30 µM; further: in the data most compounds retested in dose-response had high values
T4 sequence (whole entry): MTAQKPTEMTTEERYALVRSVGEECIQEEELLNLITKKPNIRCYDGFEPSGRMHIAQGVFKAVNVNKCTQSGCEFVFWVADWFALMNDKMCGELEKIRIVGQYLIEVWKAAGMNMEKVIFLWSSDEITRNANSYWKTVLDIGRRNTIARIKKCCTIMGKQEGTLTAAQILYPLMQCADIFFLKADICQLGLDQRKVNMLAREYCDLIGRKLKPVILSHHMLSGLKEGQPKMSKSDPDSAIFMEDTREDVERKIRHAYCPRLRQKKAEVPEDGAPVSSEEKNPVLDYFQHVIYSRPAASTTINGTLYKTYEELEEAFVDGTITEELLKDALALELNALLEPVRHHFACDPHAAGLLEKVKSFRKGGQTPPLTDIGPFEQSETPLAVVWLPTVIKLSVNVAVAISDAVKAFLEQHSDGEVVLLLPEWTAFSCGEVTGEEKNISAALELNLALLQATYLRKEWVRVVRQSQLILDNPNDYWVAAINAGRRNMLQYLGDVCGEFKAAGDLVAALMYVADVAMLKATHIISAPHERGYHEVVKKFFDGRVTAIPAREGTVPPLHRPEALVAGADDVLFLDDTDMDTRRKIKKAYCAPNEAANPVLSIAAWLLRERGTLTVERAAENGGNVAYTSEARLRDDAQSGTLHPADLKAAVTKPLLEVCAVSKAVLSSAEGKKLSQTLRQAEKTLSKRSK

[8] = molecular target: T4, Tyrosyl-tRNA synthetase, putative (Trypanosoma cruzi (strain CL Brener)); test: Trypanosoma cruzi tyrosyl tRNA synthetase (TcYRS) SOP; type: functional; conditions: 30 µM
[9] = molecular target: Chromo domain-containing protein 1 (Saccharomyces cerevisiae (strain ATCC 204508 / S288c) (Baker's yeast)) (UniProt P32657); test: ScCHD-1 Enzyme Inhibition Assay; type: functional; conditions: 30 µM; further: in the data most compounds retested in dose-response had high values
Chromo domain-containing protein 1 (Saccharomyces cerevisiae (strain ATCC 204508 / S288c) (Baker's yeast)), sequence (P32657 whole entry, the tested form may be a part): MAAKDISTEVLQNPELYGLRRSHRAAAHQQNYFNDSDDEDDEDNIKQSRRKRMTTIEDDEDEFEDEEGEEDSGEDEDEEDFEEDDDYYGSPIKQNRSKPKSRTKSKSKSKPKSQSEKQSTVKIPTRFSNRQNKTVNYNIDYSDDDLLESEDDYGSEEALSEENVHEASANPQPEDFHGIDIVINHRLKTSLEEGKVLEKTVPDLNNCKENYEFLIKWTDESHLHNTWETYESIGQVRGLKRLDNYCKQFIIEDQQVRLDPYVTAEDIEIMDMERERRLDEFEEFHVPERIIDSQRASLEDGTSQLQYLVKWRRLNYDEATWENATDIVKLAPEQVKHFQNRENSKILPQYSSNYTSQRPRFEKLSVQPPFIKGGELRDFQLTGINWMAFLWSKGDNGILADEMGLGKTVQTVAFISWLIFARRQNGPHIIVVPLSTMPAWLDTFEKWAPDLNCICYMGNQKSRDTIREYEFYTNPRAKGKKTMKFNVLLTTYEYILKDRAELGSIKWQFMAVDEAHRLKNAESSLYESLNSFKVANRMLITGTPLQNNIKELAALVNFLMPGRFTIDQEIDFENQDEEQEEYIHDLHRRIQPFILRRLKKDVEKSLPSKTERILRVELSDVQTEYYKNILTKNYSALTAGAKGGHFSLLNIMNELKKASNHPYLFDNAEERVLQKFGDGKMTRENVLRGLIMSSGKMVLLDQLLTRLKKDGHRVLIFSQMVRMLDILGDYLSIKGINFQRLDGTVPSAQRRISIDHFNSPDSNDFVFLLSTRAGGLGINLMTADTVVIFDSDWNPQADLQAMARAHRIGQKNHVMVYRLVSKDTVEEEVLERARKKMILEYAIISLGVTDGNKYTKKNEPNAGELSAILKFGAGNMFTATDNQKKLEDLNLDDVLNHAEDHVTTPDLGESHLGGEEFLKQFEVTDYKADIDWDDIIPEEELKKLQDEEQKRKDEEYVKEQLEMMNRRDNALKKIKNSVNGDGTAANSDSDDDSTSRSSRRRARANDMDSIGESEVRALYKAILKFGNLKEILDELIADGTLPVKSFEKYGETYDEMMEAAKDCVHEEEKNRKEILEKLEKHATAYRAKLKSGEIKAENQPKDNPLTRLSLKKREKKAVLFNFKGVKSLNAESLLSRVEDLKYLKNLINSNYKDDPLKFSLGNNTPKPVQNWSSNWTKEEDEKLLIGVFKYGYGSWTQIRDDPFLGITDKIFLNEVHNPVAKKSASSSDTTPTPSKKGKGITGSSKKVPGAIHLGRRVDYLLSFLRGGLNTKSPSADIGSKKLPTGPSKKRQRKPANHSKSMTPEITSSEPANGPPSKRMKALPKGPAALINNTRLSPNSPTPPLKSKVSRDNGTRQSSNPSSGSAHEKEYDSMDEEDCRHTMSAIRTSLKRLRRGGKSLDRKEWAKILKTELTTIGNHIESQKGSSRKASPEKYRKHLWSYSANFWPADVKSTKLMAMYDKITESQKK

Row | Compound | Percent Effect [1] [%] | Percent Effect [2] [%] | Percent Effect [3] [%] | Percent Effect [4] [%] | Percent Effect (Trypanosoma cruzi) [%] | Percent Effect [5] [%] | Percent Effect [6] [%] | Percent Effect (Homo sapiens) [%] | Percent Effect [7] [%] | Percent Effect [8] [%] | Percent Effect [9] [%]
1 | Cc1nn(C)c(N(C)C)c1CNC1CCOc2c(F)cccc21 (centres undefined) | -6.1 | 5.26 | -2.48 | 4.77 | -6.01 | 0.766 | 8.02 | 9.98 | 6.37 | 4.88 | 2.09
2 | CCCc1cc(C(=O)N(C)Cc2cccc3ncccc23)n(C)n1 | -4.03 | 15.6 | 2.46 | 20.3 | 3.25 | -19.3 | 14.6 | 36.1 | 7.53 | 18.5 | -8.05
3 | Cc1cnn(CC2CN(Cc3nc(-c4ccoc4)no3)CCO2)c1 (centres undefined) | -2.87 | 8.11 | -1.58 | 1.14 | 7.08 | 0.401 | 2.16 | 13.1 | 3.45 | 11.1 | -9.57
4 | OC1CCN(Cc2c(C3CCCNC3)[nH]c3ncccc23)CC1 (centres undefined) | -5.49 | 12.2 | 11.9 | 5.12 | -5.93 | -3.94 | 8.42 | -1.37 | -5.38 | 9.09 | -6.12
5 | CC1CN(C(=O)CN(Cc2ccco2)C2CC2)CCO1 (centres undefined) | -2.04 | 0 | 2.98 | -1.26 | -3.62 | 4.84 | 0.242 | 22.1 | 1.91 | 2.35 | -8.2
6 | CC(C)COC(C)C(=O)NCc1ccc(N(C)C)cc1 (centres undefined) | -2.38 | 23.4 | 3.83 | -18.6 | 2.06 | -2.32 | 23.4 | 5.87 | 5.71 | 30.6 | -26.1
7 | COc1ccc(CCN2CCCC2Cn2nc(C)nc2C)cc1 (centres undefined) | -3.93 | 10.1 | -5.37 | -5.48 | -0.85 | 6.46 | 6.31 | 26.4 | 6.4 | 8.86 | -5.44
8 | O=C(NCC(Cc1cccc(F)c1)N1CCCC1=O)c1ccccc1 (centres undefined) | -6.41 | -5.48 | 27.6 | -11 | -5.68 | 0 | 13.1 | 6.32 | 1.07 | 5 | -2.23
9 | Cc1ccc(NC(=O)N(C)Cc2cnn(C)c2)cc1OCC(F)F | -9.52 | 2.7 | -18.9 | 28 | 12.4 | -11.2 | 6.67 | 11.9 | 3.45 | 23.5 | -16.1
